Data from ChEMBL document CHEMBL3988442, “University of Dundee, Small-Polar-MMV Screening Library” (2021).
Out of some 38,000 compounds screened, about 1,200 (3.2%) showed an effect of 50% or more. The median lay at about -58%. Many of the other results were omitted from the sample, so strong results are more common in it than they were.

Test system: Plasmodium falciparum
Experiment: Calibr Malaria Delayed Death Assay SOP
Assay type: functional, organism-based
Design: scale not given: in the data most compounds retested in dose-response had high values
Conditions: concentration 4.99e-06 (unit not given; other assays of the set use mol/L)

Row | Structure (SMILES) | Percent Effect [%]
1 | Cc1c(C(C)N)cnn1-c1ccccn1 (configuration not stated) | -122.1
2 | CC(C)(C)c1nccc(C2(c3ccccc3Cl)CCNCC2)n1 | 75.06
3 | Cc1cc(=O)n(C)cc1NC(=O)Cc1cccc(F)c1 | -34.19
4 | Fc1ccc(CN2CCOC(Cn3cncn3)C2)c2ncccc12 (configuration not stated) | -95.84
5 | Cc1ccc(CN2CCc3ncnc(OC(C)C)c3CC2)s1.O=C(O)C(F)(F)F | -2.65
6 | CCN(c1ccc(C(=O)NCc2cc[nH]n2)cc1)C(C)C | 57.8
7 | O=c1c(NCc2ccccn2)c(NCC(O)CN2CCOCC2)c1=O (configuration not stated) | -115.3
8 | Cc1noc(C)c1CNC1CCN(c2ccccc2OC(F)F)C1 (configuration not stated) | 63.44
9 | O=C(CCn1cccn1)NCC(c1cccs1)N1CCOCC1 (configuration not stated) | -64.96
10 | O=C(NC1CCS(=O)(=O)C1)c1cc(Sc2ncccn2)ccn1 (configuration not stated) | -115.2
11 | Cl.Nc1cccnc1N1CCCCCC1 | -85.39
12 | CCc1nnnn1Cc1csc(N(C)C(C)=O)n1 | -54.02
13 | Cc1nc[nH]c1CN(C)CC1CCCN(CCc2ccc(Cl)cc2)C1 (configuration not stated) | 82.22
14 | CCN(Cc1cnn(CC)c1)Cc1c(Cl)cncc1Cl | -11.88
15 | CC(Nc1ccc(Br)cc1)c1nc(C2CC2)no1 (configuration not stated) | -70.57
16 | COc1cc(C(=O)NC(C)c2cccs2)cc2c1OCCO2 (configuration not stated) | 13.73
17 | CS(=O)(=O)NC[C@]12COC[C@H]1CN(CC1CCC1)C2.O=C(O)C(F)(F)F | -46.78
18 | COCCN(C)C[C@@H]1CN(C(=O)c2ccc(SC)cc2)C[C@@H]1CO | -5.304
19 | CCN(CC)CC1CN(CCc2ccccc2)Cc2nccn2C1.O=C(O)C(F)(F)F.O=C(O)C(F)(F)F (configuration not stated) | 57.03

Row | Structure (SMILES) | Percent Effect [%]
20 | CC(C)OC[C@H]1CCC[C@]12CN(C(=O)C1CCOCC1)CCO2 | -62.83
21 | CCc1c(C)sc2ncnc(N3CC[C@@H](N4CCOCC4)[C@H](O)C3)c12 | -5.608
22 | Cc1nn(CC(O)CN2CCC(C)CC2)c(=O)c(C#N)c1C (configuration not stated) | -55.82
23 | COCCNC(=O)Cn1c(-c2ccc(Cl)cc2)nc(C)c(CCO)c1=O | -30.51
24 | CCCn1cc(S(=O)(=O)N[C@H]2CN(CC(N)=O)C[C@@H]2C2CC2)cn1 | -97.89
25 | Cc1ncc(CN2CCOCC2)c2cc(C(=O)c3ccc(Br)cc3)oc12.Cl | -6.646
26 | COc1cccc(CCC2CCCN(C(=O)c3ccccn3)C2)c1 (configuration not stated) | -27.65
27 | CC(C)N1[C@H](Cn2cccn2)C[C@@H]2CN(Cc3ccoc3)CC[C@@H]21.O=C(O)C(F)(F)F.O=C(O)C(F)(F)F.O=C(O)C(F)(F)F | 39.12
28 | CC(Nc1ccc(F)cc1)c1nnnn1-c1ccccc1 (configuration not stated) | -147.9
29 | Cc1cnn(CCNCC(=O)NCCOc2ccc(Cl)cc2)c1 | -0.9504
30 | CC1c2ccsc2CCN1Cc1cc2c(cc1O)OCO2 (configuration not stated) | 25.38
31 | CC(=O)N1CCC(NCc2cccnc2N(C)Cc2ccccc2)CC1 | -58.67
32 | O=C(O)CN1CCC(c2ccccc2)CC1 | -86.8
33 | CN(CC1CC1)C(=O)CN(Cc1cccc(O)c1)C1CCC(O)CC1 (configuration not stated) | -102.5
34 | FC(F)(F)c1cccc(OC2CCN(Cc3c[nH]cn3)CC2)c1 | 48.24
35 | CC(=O)N1CCc2[nH]c(=O)ccc2C1 | -39.7
36 | Cn1cccc1C(=O)N1Cc2c(CN3CCCCC3)nn(C)c2C1 | -1.788
37 | CC1CC(=O)c2cc(C(=O)N3CCc4ccccc43)c(=O)[nH]c2C1 (configuration not stated) | -103.7
38 | CC(c1ccc(Cl)cc1)N1CCN(CCS(C)(=O)=O)CC1 (configuration not stated) | -44.52

Row | Structure (SMILES) | Percent Effect [%]
39 | Cc1nc2c(c(NCc3cc4ccccc4s3)n1)CCNCC2 | 89.06
40 | CCc1nc(N)nc(N2CCCC3(CCN(C)CC3)CC2)c1C | 75.43
41 | CCN1CCc2[nH]cnc2C12CCN(C(=O)CCc1cccs1)CC2 | -14.54
42 | Cc1ccoc1-c1nnc(CN2CCn3c(nnc3C(C)C)C2)o1 | -39.14
43 | Cc1cc(C)cc(NCCC(=O)NC2CCCCC2)c1 | -32.74
44 | Cc1noc(C)c1CN1CCCC(CN(C(=O)OC(C)(C)C)C(C)C)C1 (configuration not stated) | 52.41
45 | CCOc1ccccc1-c1noc(CN2CCCC(O)C2)n1 (configuration not stated) | -111.8
46 | Cc1ccc(N(C)CC(O)COCc2ccccc2)c(C)c1 (configuration not stated) | -54.55
47 | CC(C)[C@H]1CN(c2ccnc(N)n2)C[C@@H]1NC(=O)C1(C#N)CCOCC1 | -66.36
48 | Cc1ncc(CN(C)CC(O)c2ccc(Br)cc2)s1 (configuration not stated) | 19.44
49 | CNS(=O)(=O)c1cccc(C(C)NCc2ccc(F)c(F)c2)c1 (configuration not stated) | 8.659
50 | CC(=O)NCCC1CCCCN1S(=O)(=O)c1cccc(C#N)c1 (configuration not stated) | -38.39
51 | CC(C)Cn1c(=O)n(CCn2cc(Cl)cn2)c2cc(C(=O)O)cnc21 | -13.68
52 | COCCN1CCC2(CC1)CC(NCc1cncn1C)c1ccccc12.O=C(O)C(F)(F)F.O=C(O)C(F)(F)F (configuration not stated) | -24.3
53 | NC(=O)C1CCCN1Cc1nccn1CC(F)(F)F (configuration not stated) | -38.81
54 | Cc1ccc(-c2n[nH]cc2CNCC2CCN(CC(C)O)CC2)cc1 (configuration not stated) | -46.8
55 | CCCN1CCC(c2nc3ccc(-c4cccc(F)c4)cn3n2)CC1.O=C(O)C(F)(F)F | 31.95
56 | COCCN(Cc1cccs1)c1nc(CCN)nc2ccccc12 | 61.62
57 | CN1CCc2cc(C(CNS(=O)(=O)c3cccs3)N3CCCC3)ccc21 (configuration not stated) | 13.73
